Consider 33 molecules from PubChem BioAssay.

The source made the active and inactive calls. How the calls were made is not given here.

The test is described as follows: inhibition of 3D7 malaria parasite growth – strain 3D7 (AID 2306).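 Further: 0% = DMSO wells and 100% = chloroquine plus artemisinin control wells.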 The note with it: P. falciparum 3D7 erythrocytic growth, LDH absorbance, 72 h; at 2 µM; hits give high values.
With `Cc1[nH]nc2ccc(-c3cc(OC[C@@H](N)Cc4ccccc4)cnc3-c3cc4ccccc4s3)cc12`, the growth inhibition was 99% (active).
For the molecule `Cc1ccc(Nc2c3ccccc3nc3ccc(C)cc23)cc1`, the growth inhibition is 88% (active).
For the molecule `NS(=O)(=O)c1cccc(N=Cc2c(O)[nH]c3ccc(S(=O)(=O)Cc4c(Cl)cccc4Cl)cc23)c1`, the growth inhibition is 92% (active).
With `CCNC(=O)Nc1ccc(N(C)c2ccnc(Nc3ccc(CS(C)(=O)=O)cc3)n2)cc1` the figure was 101% (active); with `O=C(O)c1ccc(-c2cnc3ccc(NC4CCC(O)CC4)nn23)cc1` (stereo not drawn), 98% (active); with `COc1ccc(NC(=O)c2ccc(-c3cccc(OCc4ccccc4)c3)cc2)cc1N1CCN(C)CC1`, 85% (active).
With `CN(C)CC(O)COc1ccc(Nc2ncc([N+](=O)[O-])c(Nc3ccccc3O)n2)cc1` (stereo not drawn) the figure was 100% (active).
Turning to `CCc1cc2c3c(N)nc(N)nc3ccc2n1C(C)(C)C`, the growth inhibition was 99% (active).
Consider `CC(Sc1n[nH]c(-c2ccccc2Br)n1)C(=O)Nc1ccc(F)cc1` (stereo not drawn), for which the growth inhibition is 90% (active).
Consider `O=C(CN1C(=O)CC1S(=O)(=O)Cc1ccco1)NCCCCCCc1ccc(F)cc1` (stereo not drawn), for which the growth inhibition was 95% (active).
Consider `CCN(CC)CCNC(=O)c1ccc(N=Cc2c(O)[nH]c3ccc(S(=O)(=O)Cc4c(Cl)cccc4Cl)cc23)cc1`, for which the growth inhibition is 100% (active).
For the molecule `N#Cc1ccc(C(=O)Nc2cc(-c3cccc(O)c3)cc3[nH]ncc23)cc1`, the growth inhibition was 90% (active).
With `Cc1ccc(Nc2nc3cc(Nc4ccnc(Nc5cccc(CS(C)(=O)=O)c5)n4)ccc3o2)cc1` the figure was 101% (active); with `C[C@H]1CN(Cc2ccc(-c3cccc(CNC(=O)c4cccc(C(=O)c5ccc(Cl)c(Cl)c5)c4)c3)s2)CCN1`, 99% (active).
For the molecule `COc1cc2c(cc1C(F)(F)F)N(C(=O)Nc1ccc(Br)cn1)CC2`, the growth inhibition was 97% (active).
With `Brc1ccsc1-c1nc(NC2CCN(Cc3ccccc3)CC2)no1` the figure was 80% (active); with `Cc1cccc(Cn2ccc3c(N)nc(N)nc32)c1`, 82% (active); with `Cc1nc(Nc2ccc(F)cc2)nc(N2CCc3ccccc3[C@@H]2C)c1C`, 92% (active).
Take `c1ccc2c3c([nH]c2c1)C(c1ccc2c(c1)CCO2)N(c1ncnc(N2CCN(CCCN4CCOCC4)CC2)n1)CC3` (stereo not drawn): the growth inhibition is 80% (active).
Consider `COc1c(C2CCN(CCCCNC(=O)C=Cc3ccccc3C(F)(F)F)CC2)ccc2c1CCCC2`, for which the growth inhibition is 96% (active).
Turning to `CCS(=O)(=O)c1ccc(OC)c(Nc2nccc(-c3c(-c4cccc(NC(=O)c5c(F)cccc5F)c4)nn4ncccc34)n2)c1`, the growth inhibition was 87% (active).
With `C[C@@H]1CN(c2ccc3[nH]cc(Sc4ccc(-c5cccs5)cc4)c3c2)C[C@H](C)N1` the figure was 89% (active); with `O=[N+]([O-])c1ccc(-n2nc(-c3cccnc3)n(Cc3ccco3)c2=S)c(Cl)c1`, 95% (active).
As to `COc1cc(Nc2nccc(-c3c(-c4cccc(NC(=O)c5c(F)cccc5F)c4)nn4ncccc34)n2)cc(OC)c1OC`, the growth inhibition is 98% (active).
On to `Cn1cccc1C(=O)Nc1cccc(-c2nn3ccccc3c2-c2ccnc(Nc3ccc4c(c3)OCCO4)n2)c1`, for which the growth inhibition was 95% (active).
The result for `CC(C)CN1C(=O)C(c2ccc(F)c(F)c2)=C(O)C1c1ccccc1` (stereo not drawn) reads 94% (active).
`Cc1ccc(Cn2ccc3c4c(N)nc(N)nc4ccc32)cc1`: the growth inhibition is 99% (active).
For `O=C(Nc1ccccc1)Nc1cccc(-c2nn3c(OCCN4CCCC4)cccc3c2-c2ccncc2)c1`, the growth inhibition was 102% (active).
The result for `Cc1ccc(-n2c(C)cc(C(=O)CN3C(=O)NC(Cc4ccccc4)C3=O)c2C)cc1` (stereo not drawn) reads 82% (active); that for `Cc1csc2nc(C(C)c3ccc(NC(=O)c4cccs4)cc3)oc(=O)c12` (stereo not drawn), 90% (active); that for `COc1cc(Cc2cnc(N)nc2N)ccc1OCc1csc(-c2ccc(Cl)cc2)n1`, 93% (active).
On to `CCn1c(-c2nonc2N)nc2c(-c3cc4ccccc4s3)ncc(C(=O)N3CCC(N)C3)c21` (stereo not drawn), for which the growth inhibition is 98% (active).
Take `Cc1ccccc1Cn1ccc2c3c(N)nc(N)nc3ccc21`: the growth inhibition is 100% (active).
